High-throughput results (PubChem BioAssay)
LGR2 inh: Drosophila LGR2 receptor signaling inhibition; actives 0.35% (n = 380,000); inhibition, % at 9.99 µM; HEK293 LGR2, CRE-luciferase, bursicon-stimulated, 4 h; AID 720647;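 active = drop in luminescence signal, shown as inhibition above about 50% in the replicate tests, limit read from the data, passing the limit was not always enough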;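 note: agonist challenge used bursicon conditioned medium at about half maximal strength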
aDG glyco up: alpha-DG glycosylation activation; actives 0.22% (n = 360,000); AID 624168; activation, % at 10 µM; Pro5-aDG cells, alpha-DG glycosylation AlphaScreen (IIH6); 0% Pro5, 100% B10-LARGE cell signal;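 active = activation of at least 8% versus controls, or a plate z-score of at least 8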;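 note: Pro5 are CHO cells carrying HIG-tagged alpha-DG that lacks glycosylation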
TROY NFkB inh: TROY signaling inhibition. Q293 LMP1-TROYcd NF-kB luciferase reporter, 4 h. actives 0.98% (n = 360,000). AID 1347056. inhibition, % at 10 µM;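 active = compounds whose plate-normalised and pattern-corrected inhibition of the luciferase reporter signal at the single screening dose is 50% or more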
TWEAK-Fn14 inh: TWEAK-Fn14 signaling inhibition; TWEAK-stimulated Fn14 reporter cells, luciferase luminescence, 8 h; inhibition, % at 10 µM; actives 2% (n = 360,000); in the data active = inhibition above about 50%
LMP1 NFkB inh: reduces LMP1-driven NF-kappaB luciferase signal; inhibition, % at 12.5 µM; LMP1-induced NF-kappaB luciferase reporter cells, luminescence; actives 0.69% (n = 350,000); in the data active = inhibition above about 41%;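 note: 0% = neutral control wells and 100% = reference inhibitor control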
HSP90 refold inh: inhibitors of HSP90 luciferase refolding in rabbit reticulocyte lysate. luciferase refolding luminescence, 3 h. actives 0.91% (n = 290,000). inhibition, % at 5.6 µM;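 active = inhibition above the screen-wide mean plus 3 SD, computed separately per campaign, cut at about 16% in these data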;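 note: 0% = DMSO wells and 100% = 60 µM geldanamycin wells; inhibitors lower the luminescence because luciferase stays unfolded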
* = called active by the depositor; nt = no result given. A selection: hits, their analogues and other compounds. The true share with any hit is near 2.6%.

SMILES | LGR2 inh | aDG glyco up | TROY NFkB inh | TWEAK-Fn14 inh | LMP1 NFkB inh | HSP90 refold inh
Cc1ccc(NC(=O)COc2ncnc3ccccc23)cc1S(=O)(=O)N1CCOCC1 | 5 | 0 | 13 | 13 | -1 | 4
Cc1cccc(Oc2ccc(N)cc2)c1 | nt | 0 | -35 | -5 | -16 | 10
c1csc(-c2nnc(-c3ccc(N4CCOCC4)cc3)o2)c1 | nt | 0 | -3 | 59* | 21 | 5
CCNc1ccc(S(=O)(=O)NCCN(C)C)cc1[N+](=O)[O-] | 7 | 0 | 0 | -7 | -6 | -1
Cc1ccc(C(=O)Nc2ccc(CC(=O)O)cc2)o1 | nt | 0 | -7 | 0 | -4 | 3
O=C(Nc1cccc(Cl)c1)Nc1nnc(CSCCOc2ccc(Cl)cc2)s1 | 15 | 0 | 51* | 50 | 44* | -5
Cn1c(NCCO)nc2c1c(=O)n(Cc1cccc(Cl)c1)c(=O)n2C | -5 | 0 | -7 | -19 | -4 | 1
Cc1ccnc(Nc2nc(-c3ccc(F)cc3)cs2)c1 | -114 | 0 | 59* | -20 | -44 | 13
Cn1nnnc1SCC(=O)N1CCN(S(=O)(=O)c2ccc(Cl)cc2)CC1 | 16 | 0 | 6 | -6 | 1 | -2
O=C(CCC(=O)N1CCOc2ccccc21)NC1CCCCCC1 | 15 | 1 | 0 | -7 | -1 | 0
CCC(=O)N1[C@H](CO)[C@@H]2c3ccccc3N(C(=O)c3cnccn3)C[C@@H]21 | 6 | nt | nt | nt | nt | nt
O=C(NC1(Cc2ccccc2)CCN(Cc2ccc(-c3ccccc3)cc2)C1=O)c1ccccc1 (stereo not drawn) | 56* | 0 | 62* | 59* | -11 | nt
O=C(N/C(=C\c1ccc([N+](=O)[O-])cc1)C(=O)N1CCCCC1)c1ccccc1 | 22 | 0 | 11 | 0 | -5 | 1
Cc1c(/C=N/n2cnnc2)c2ccccc2n1CCOc1ccc(Cl)cc1 | nt | 2 | 54* | 48 | 4 | 0
CC(=O)c1cc(-c2ccccc2)n(CCC(=O)NC2CCCC2)c1C | nt | 0 | -12 | 5 | -11 | 3
CCN(CC)CCCNC(=O)CCC(=O)NNc1nc2ccccc2c2nc(C)nn12 | -1 | 0 | -26 | 13 | 3 | -2
COc1ccc2c(C)nc(Nc3nc(C)c(C)c(=O)[nH]3)nc2c1 | nt | 0 | 12 | 53* | -167 | -3
O=C(CN1CCCCC1)N1c2ccccc2Oc2ccccc21 | nt | 0 | -3 | 20 | 1 | -1
COc1ccc2c3c([nH]c2c1)[C@H](CO)N(C(=O)C1CCCCC1)CC31CN(C(=O)NC(C)C)C1 | 2 | nt | nt | nt | nt | nt
CN(C)CCCNc1c2ccccc2nc2ccccc12 | 92* | 0 | -47 | -5 | -31 | -1
CC=Cc1ccc2n(c1=O)C[C@H]1[C@H](CO)[C@@H](C(=O)N(C)C)N(C(=O)CC3CC3)[C@@H]21 (mixture of isomers) | 5 | nt | nt | nt | nt | nt
COc1ccc(OC)c(C(=O)Cn2nnc3ccccc3c2=O)c1 | nt | 0 | -4 | -3 | -14 | -2
CCN(CC(=O)Nc1ccc(OC)c(OC)c1)CC(=O)Nc1ccccc1C(F)(F)F | 1 | 0 | -1 | -17 | -6 | -1
C[C@H](CO)N1C[C@H](C)[C@H](CN(C)C(=O)Nc2ccc(F)cc2)OCCCC[C@H](C)Oc2ccc(NC(=O)NC3CCCCC3)cc2C1=O | 72* | nt | nt | nt | nt | nt
COC(=O)/C(=C1/Oc2cc(C)oc(=O)c2S1)C(F)(F)F | 42 | 0 | 20 | 98* | -10 | 3
SMILES | LGR2 inh | aDG glyco up | TROY NFkB inh | TWEAK-Fn14 inh | LMP1 NFkB inh | HSP90 refold inh
C[C@@H]1CCCCO[C@H](CN(C)C(=O)CCC(F)(F)F)[C@H](C)CN([C@H](C)CO)C(=O)c2cc(NS(=O)(=O)c3ccccc3)ccc2O1 | -14 | nt | nt | nt | nt | nt
CO[C@H]1CN(C)C(=O)c2ccc(NC(=O)C3CCOCC3)cc2OC[C@H](C)NC[C@@H]1C | -11 | nt | nt | nt | nt | nt
Cc1nnsc1S(=O)c1ccc(Br)cc1 (stereo not drawn) | 2 | 0 | 1 | 5 | -10 | -1
Cc1cc(=O)n2[nH]c(C)c(-c3ccccc3)c2n1 | nt | 0 | -13 | -14 | 7 | 1
O=C1C=C(c2cc3ccccc3s2)CCC1 | -52 | 0 | -37 | -19 | 51* | nt
CCCC#Cc1ccc([C@@H]2[C@H]3CN(C(=O)Cc4cccnc4)CC(=O)N3[C@H]2CO)cc1 | -8 | nt | nt | nt | nt | nt
O=C(C[n+]1cccc(CO)c1)Nc1nc2ccccc2s1 | 10 | 0 | 67* | -8 | -3 | 3
COc1cccc(CNc2nc3cc(-c4ccccc4)sc3c(=O)n2C)c1OC | -12 | 0 | 29 | 63* | nt | nt
Cc1ccc(-c2nnc(N3CCN(C(=O)COc4cccc(C)c4)CC3)c3ccccc23)cc1 | nt | 0 | 35 | -12 | 16 | 8
Cc1cc(=O)oc2cc(OCC(=O)Nc3nnc(C(C)C)s3)ccc12 | nt | 0 | -1 | 77* | -9 | -10
CN(C)S(=O)(=O)c1cccc(NC(=O)COc2ccccc2C(=O)Nc2ccccc2)c1 | 45* | 0 | 39 | 51* | 5 | nt
O=S(=O)(Nc1ccc(Br)cc1)c1cccc2nonc12 | 9 | 1 | -24 | 24 | -3 | 1
COc1cccc(CNc2nc3cc(-c4cccc(Cl)c4)sc3c(=O)n2C)c1OC | -9 | 1 | 10 | 50* | nt | nt
CCN1[C@H](C(=O)NC2CCCC2)[C@@H](CO)[C@@H]2Cn3c(ccc(-c4ccccc4F)c3=O)[C@@H]21 | -6 | nt | nt | nt | nt | nt
Cc1ccc2oc(NC3=NC4(CCCC4)C4=C(CCCC4=O)N3)nc2c1 | -2 | 0 | 9 | 52* | nt | nt
C[C@@H]1CN([C@@H](C)CO)C(=O)c2cc(/C=C/c3ccccc3)cnc2O[C@@H]1CN(C)C(=O)C1CC1 | -2 | nt | nt | nt | nt | nt
c1ccc(-c2csc(Nc3ccccn3)n2)cc1 | -43 | 0 | -13 | 53* | -45 | 13
CCc1ccc(/C=C2\SC(=S)N(CCCC(=O)Nc3ccccc3C(=O)O)C2=O)cc1 | 30 | 0 | 75* | 33 | -4 | 7
Clc1ccc(-c2csc(=Nc3cccnc3)n2CCCn2ccnc2)cc1Cl | nt | 2 | 46 | 66* | 30 | 0
COc1ccc(NC(=O)COC(=O)c2cc3c(s2)CCC3)cc1 | 0 | 9.7* | -4 | -1 | -6 | nt
Cc1ccsc1CNc1ncnc2ccc(-c3c(C)noc3C)cc12 | 4 | 0 | 44 | 81* | 12 | nt
CO[C@@H]1CN(C)C(=O)c2cc(NC(=O)c3cccc(F)c3)ccc2OC[C@@H](C)NC[C@H]1C | -1 | nt | nt | nt | nt | nt
